In PubChem BioAssay (Tox21):
Records with an inconclusive call do not appear. A call without a number means that no potency is given here. Active and inactive are the calls of the source. Unless noted, calls come from the whole dose curve.

System: not listed separately
Test: qHTS assay to identify small molecule agonists or antagonists of the thyroid stimulating hormone receptor (TSHR) signaling pathway - wild type cell line counter screen (AID 1259384)
Settings: HEK293 wild type, cAMP HTRF counter-screen; series mostly up to 92.4 µM
Summary of the method: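 Wild-type HEK293 cells were plated 18 h at 37 C/5% CO2, pin-dosed with compound plus Ro20-1724 medium, held 30 min at room temperature, then given cAMP-d2 and anti-cAMP-cryptate; fluorescence was read after 1 h. Fifteen concentrations, triplicate.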

| Compound | outcome |
| --- | --- |
| COC(=O)c1ccccc1CS(=O)(=O)NC(=O)Nc1nc(OC)cc(OC)n1 | inactive |
| CN(C)CCN(C)C | inactive |
| COc1cc(CC(C)N)cc(OC)c1OC (configuration not stated) | inactive |
| ClC(Cl)(Cl)Cl | inactive |
| COc1cc(CCN)cc(OC)c1OC | inactive |
| Oc1ccc2c3c1O[C@H]1[C@@H](O)C=C[C@H]4[C@@H](C2)NCC[C@@]341 | inactive |
| O=C(Cl)CCl | inactive |
| CC(C)NCC(O)c1ccc([N+](=O)[O-])cc1 (configuration not stated) | inactive |
| O=C(O)C(F)(F)C(F)(F)C(F)(F)C(F)(F)C(F)(F)C(F)(F)F | inactive |
| NC1(c2ccccc2)CCCCC1 | inactive |
| CC(C)(C)C(=O)Cl | inactive |
| Cc1ccc(S(=O)(=O)N[C@@H](CCCCN)C(=O)CCl)cc1 | inactive |
| Oc1ccc(Cc2ccc(O)cc2)cc1 | inactive |
| CC#Cc1cc(C)nc(Nc2ccccc2)n1 | inactive |
| CCOC(=O)Nc1cccc(OC(=O)Nc2ccccc2)c1 | inactive |
| COC1=CC(=O)O[C@@H](/C=C/c2ccccc2)C1 | inactive |
| CCOC(=O)C(SP(=S)(OC)OC)c1ccccc1 (configuration not stated) | inactive |
| C=C1C[C@@H]2[C@H](CC[C@]3(C)C(=O)CC[C@@H]23)[C@@]2(C)C=CC(=O)C=C12 | inactive |
| CC(Cc1ccccc1)NCCn1cnc2c1c(=O)n(C)c(=O)n2C (configuration not stated) | inactive |
| CCC1(CC)C(=O)C=CNC1=O | inactive |
| CC[C@H](O)C(C[C@H](C)N(C)C)(c1ccccc1)c1ccccc1 | inactive |
| CC1N=C(N)OC1c1ccccc1 (configuration not stated) | inactive |

Target: Thyrotropin receptor (Homo sapiens) (UniProt P16473)
Sequence (P16473 whole entry, looked up): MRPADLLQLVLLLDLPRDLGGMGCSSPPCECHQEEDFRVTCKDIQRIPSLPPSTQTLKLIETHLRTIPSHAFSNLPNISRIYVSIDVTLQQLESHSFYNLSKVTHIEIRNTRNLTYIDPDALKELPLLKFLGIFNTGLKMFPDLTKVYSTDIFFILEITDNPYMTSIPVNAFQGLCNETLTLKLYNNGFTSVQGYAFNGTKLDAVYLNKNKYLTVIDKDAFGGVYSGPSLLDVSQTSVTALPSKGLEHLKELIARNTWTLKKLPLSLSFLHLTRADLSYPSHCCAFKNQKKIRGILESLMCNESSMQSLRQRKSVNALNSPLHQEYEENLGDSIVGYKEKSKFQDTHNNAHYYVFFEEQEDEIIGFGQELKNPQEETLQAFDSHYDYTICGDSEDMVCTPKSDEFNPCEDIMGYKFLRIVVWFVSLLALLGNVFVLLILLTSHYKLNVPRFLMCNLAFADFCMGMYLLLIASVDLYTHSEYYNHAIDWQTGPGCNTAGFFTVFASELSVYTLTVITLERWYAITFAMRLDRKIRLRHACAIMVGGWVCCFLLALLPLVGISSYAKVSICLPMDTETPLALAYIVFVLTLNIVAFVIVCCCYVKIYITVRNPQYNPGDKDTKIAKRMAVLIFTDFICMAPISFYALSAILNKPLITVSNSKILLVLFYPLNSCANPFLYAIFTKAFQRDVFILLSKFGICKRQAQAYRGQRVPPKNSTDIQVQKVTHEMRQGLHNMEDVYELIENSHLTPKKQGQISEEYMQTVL
Test: qHTS assay to identify small molecule antagonists of the thyroid stimulating hormone receptor (TSHR) signaling pathway (AID 1259385); note: nearly all actives have a fitted effect of over 20% in size
Settings: TSHR-HEK293 cAMP HTRF, TSH-stimulated antagonist mode; series mostly up to 92.4 µM
Summary of the method: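 TSHR-HEK293 cells were plated and held 18 h at 37C/5% CO2, then given compound plus Ro20-1724 and stimulated with TSH at 1.5 ng/mL final. After 30 min at room temperature, cAMP was detected with cAMP-d2/anti-cAMP-cryptate (1 h) by fluorescence.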

| Compound | outcome |
| --- | --- |
| COC(=O)c1ccccc1CS(=O)(=O)NC(=O)Nc1nc(OC)cc(OC)n1 | inactive |
| BrCCc1ccccc1 | inactive |
| CN(C)CCN(C)C | inactive |
| ClC(Cl)(Cl)Cl | inactive |
| COC(=O)c1ccc(CBr)cc1 | inactive |
| COc1cc(CCN)cc(OC)c1OC | inactive |
| O=C(Cl)CCl | inactive |
| CC(C)NCC(O)c1ccc([N+](=O)[O-])cc1 (configuration not stated) | inactive |
| CCOP(=S)(OCC)Oc1ccc(Cl)cc1Cl | inactive |
| O=C(O)C(F)(F)C(F)(F)C(F)(F)C(F)(F)C(F)(F)C(F)(F)F | inactive |
| NC1(c2ccccc2)CCCCC1 | inactive |
| CC(C)(C)C(=O)Cl | inactive |
| Cc1ccc(S(=O)(=O)N[C@@H](CCCCN)C(=O)CCl)cc1 | inactive |
| C=C(Cl)CCl | inactive |
| Oc1ccc(Cc2ccc(O)cc2)cc1 | inactive |
| O=C(O)CBr | inactive |
| CC#Cc1cc(C)nc(Nc2ccccc2)n1 | inactive |
| CCOC(=O)Nc1cccc(OC(=O)Nc2ccccc2)c1 | inactive |
| COC1=CC(=O)O[C@@H](/C=C/c2ccccc2)C1 | inactive |
| CCCC(C)(COC(N)=O)COC(N)=O | inactive |
| CCOC(=O)C(SP(=S)(OC)OC)c1ccccc1 (configuration not stated) | inactive |
| CCc1cc(OC)c(C[C@H](C)N)cc1OC | inactive |
| C=C1C[C@@H]2[C@H](CC[C@]3(C)C(=O)CC[C@@H]23)[C@@]2(C)C=CC(=O)C=C12 | inactive |
| CC(Cc1ccccc1)NCCn1cnc2c1c(=O)n(C)c(=O)n2C (configuration not stated) | inactive |
| CCC1(CC)C(=O)C=CNC1=O | inactive |
| CC[C@H](O)C(C[C@H](C)N(C)C)(c1ccccc1)c1ccccc1 | inactive |
| CC1N=C(N)OC1c1ccccc1 (configuration not stated) | inactive |
| C[C@H](N)C(=O)c1ccccc1 | inactive |

System: not listed separately
Test: qHTS assay to identify small molecule agonists of the estrogen receptor alpha (ER-alpha) signaling pathway in the presence of an antagonist - cell viability counter screen (AID 1259386; active = well fitted cell-killing curve with a large enough effect in the repeat runs;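 note: cells exposed to compounds for 22 h at 37 °C before the viability read; nearly all actives have a fitted effect of over 30% in size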)
Settings: VM7Luc4E2 viability, CellTiter-Fluor fluorescence, 22 h; series mostly up to 92.4 µM
Summary of the method: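 ICI-182,780 at 10.0nM final accompanies the compound titration (15 concentrations, 22hr, 37C) on VM7Luc4E2 cells. The CellTiter-Fluor fluorescence readout runs in the same wells as the luciferase assay.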

| Compound | Potency |
| --- | --- |
| COC(=O)c1ccccc1CS(=O)(=O)NC(=O)Nc1nc(OC)cc(OC)n1 | inactive |
| BrCCc1ccccc1 | inactive |
| CN(C)CCN(C)C | inactive |
| COc1cc(CC(C)N)cc(OC)c1OC (configuration not stated) | inactive |
| ClC(Cl)(Cl)Cl | inactive |
| COC(=O)c1ccc(CBr)cc1 | inactive |
| COc1cc(CCN)cc(OC)c1OC | inactive |
| O=C(Cl)CCl | inactive |
| CC(C)NCC(O)c1ccc([N+](=O)[O-])cc1 (configuration not stated) | inactive |
| CCOP(=S)(OCC)Oc1ccc(Cl)cc1Cl | inactive |
| O=C(O)C(F)(F)C(F)(F)C(F)(F)C(F)(F)C(F)(F)C(F)(F)F | inactive |
| NC1(c2ccccc2)CCCCC1 | inactive |
| COc1ccc(CN2CCNCC2)c(OC)c1OC | inactive |
| CC(C)(C)C(=O)Cl | inactive |
| Cc1ccc(S(=O)(=O)N[C@@H](CCCCN)C(=O)CCl)cc1 | inactive |
| C#CC(C)(C)O | inactive |

| Compound | Potency |
| --- | --- |
| C=C(Cl)CCl | inactive |
| Oc1ccc(Cc2ccc(O)cc2)cc1 | inactive |
| O=C(O)CBr | inactive |
| CC#Cc1cc(C)nc(Nc2ccccc2)n1 | inactive |
| CCOC(=O)Nc1cccc(OC(=O)Nc2ccccc2)c1 | inactive |
| COC1=CC(=O)O[C@@H](/C=C/c2ccccc2)C1 | inactive |
| CCCC(C)(COC(N)=O)COC(N)=O | inactive |
| CCOC(=O)C(SP(=S)(OC)OC)c1ccccc1 (configuration not stated) | inactive |
| CCc1cc(OC)c(C[C@H](C)N)cc1OC | inactive |
| COc1ccc2c(C(=O)c3ccc(Cl)cc3)c(C)n(CC(=O)O)c2c1 | inactive |
| CCC1(CC)C(=O)C=CNC1=O | inactive |
| CC[C@H](O)C(C[C@H](C)N(C)C)(c1ccccc1)c1ccccc1 | inactive |
| CC1N=C(N)OC1c1ccccc1 (configuration not stated) | inactive |
| O=C/C=C/c1ccco1 | inactive |
| O=C(Cl)/C=C/C(=O)Cl | inactive |
| C[C@H](N)C(=O)c1ccccc1 | inactive |
